# Reference: ChEMBL document CHEMBL4808148, “HDAC6 screening dataset using tau-based substrate in an enzymatic assay yields selective inhibitors and activators” (2021)
# Among all 5,600 compounds or so, about 390 (7%) showed an effect of 50% or more. What follows is part of a selection rich in strong results, with near analogues and random picks from the rest. Starred links: 1 amine or outer side, 2 acyl side, 3 side chain; linkers in the order of their positions; H or OH if unused. Positions of bridges follow the written chain, without caps; N, C: chain ends. Residues, ends and D or L forms follow the SMILES beside them. X5 = O=C(CCC[*:2])[*:1]
# Target: T1, Protein deacetylase HDAC6 (Homo sapiens) (UniProt Q9UBN7)
# T1 sequence (whole entry): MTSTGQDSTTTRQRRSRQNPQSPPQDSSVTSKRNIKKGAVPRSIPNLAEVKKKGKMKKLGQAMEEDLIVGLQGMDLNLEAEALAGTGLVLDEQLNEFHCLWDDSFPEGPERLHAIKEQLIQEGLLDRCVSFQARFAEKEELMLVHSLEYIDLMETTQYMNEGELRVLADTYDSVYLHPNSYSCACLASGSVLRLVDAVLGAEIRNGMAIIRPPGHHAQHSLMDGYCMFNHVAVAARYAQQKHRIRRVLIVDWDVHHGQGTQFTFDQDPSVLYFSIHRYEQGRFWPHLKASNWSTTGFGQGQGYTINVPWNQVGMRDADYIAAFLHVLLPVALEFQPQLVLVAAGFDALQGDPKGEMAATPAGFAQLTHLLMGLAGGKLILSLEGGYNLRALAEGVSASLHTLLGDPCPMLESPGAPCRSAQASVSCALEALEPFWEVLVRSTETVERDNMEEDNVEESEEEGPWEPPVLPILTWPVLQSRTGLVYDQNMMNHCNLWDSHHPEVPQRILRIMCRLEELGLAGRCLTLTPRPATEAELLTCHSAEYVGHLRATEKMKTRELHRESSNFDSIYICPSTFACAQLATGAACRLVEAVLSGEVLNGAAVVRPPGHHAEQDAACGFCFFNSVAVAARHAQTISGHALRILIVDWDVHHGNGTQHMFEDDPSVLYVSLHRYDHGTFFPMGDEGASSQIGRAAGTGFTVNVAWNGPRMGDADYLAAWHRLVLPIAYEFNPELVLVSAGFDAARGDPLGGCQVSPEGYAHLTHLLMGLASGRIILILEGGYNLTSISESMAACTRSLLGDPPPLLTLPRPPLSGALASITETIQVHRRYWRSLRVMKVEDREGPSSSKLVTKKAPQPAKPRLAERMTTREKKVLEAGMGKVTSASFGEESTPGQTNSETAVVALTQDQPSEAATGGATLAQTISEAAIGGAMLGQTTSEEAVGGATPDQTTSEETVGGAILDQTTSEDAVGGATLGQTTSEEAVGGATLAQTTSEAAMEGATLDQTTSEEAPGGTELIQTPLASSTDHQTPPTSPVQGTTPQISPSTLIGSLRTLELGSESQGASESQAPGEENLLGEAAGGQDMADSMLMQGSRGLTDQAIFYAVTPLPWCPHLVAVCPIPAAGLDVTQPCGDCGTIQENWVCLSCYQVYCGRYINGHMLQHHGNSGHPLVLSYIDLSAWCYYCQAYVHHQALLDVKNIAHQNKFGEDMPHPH
# Conditions: at 10 µM
row,Compound,inhibition [%]
1,COc1ccc(S(=O)(=O)N2c3ccc(Cl)cc3[C@](O)(c3ccccc3Cl)[C@@H]2C(=O)N2CCC[C@H]2C(N)=O)cc1OC,-7.22
2,O[C@@H]1CO[C@H]2[C@@H]1OC[C@@H]2O,0.18
3,CC[C@H](C)[C@@H]1NC(=O)[C@H](Cc2ccc(OC)cc2)NC(=O)CCCSC[C@@H](C(=O)N2CCC[C@H]2C(=O)N[C@@H](CC(C)C)C(=O)NCC(N)=O)NC(=O)[C@H](CC(N)=O)NC(=O)[C@H](CCC(N)=O)NC1=O (Y(Me)IQNCPLG-NH2; linker N-5 via X5),11
4,Cc1ccc(-n2sc(=O)n(Cc3ccc(F)cc3)c2=O)cc1,41.5
5,C[C@@H](c1nc(-c2ccc(C#N)cc2)cs1)[C@](O)(Cn1cncn1)c1ccc(F)cc1F,13.6
6,COC(=O)Nc1nc2cc(C(=O)c3ccccc3)ccc2[nH]1,-5.79
7,c1ccc(CNCc2ccc(CN3CCCNCCNCCCNCC3)cc2)nc1,-1.23
8,COC1=C2C[C@@H](C)C[C@H](OC)[C@H](O)[C@@H](C)/C=C(\C)[C@H](OC(N)=O)[C@@H](OC)/C=C\C=C(/C)C(=O)NC(=CC1=O)C2=O,19.3
9,CCS(=O)(=O)CCn1c([N+](=O)[O-])cnc1C,-4.7
10,Cc1csc(-c2nnc(Nc3ccc(Oc4ncccc4-c4ccnc(N)n4)cc3)c3ccccc23)c1,72.1
11,COc1cc(C[C@H]2c3cc(OC)c(OC)cc3CCN2C)c(Oc2cc3c(cc2OC)-c2c(OC)c(OC)cc4c2[C@H](C3)N(C)CC4)cc1OC,33.6
12,CCN(CC)C(=O)Nc1ccc(OCC(O)CNC(C)(C)C)c(C(C)=O)c1 (configuration not stated),103
13,COc1cccc(CN(C(=O)CC(C)(C)C)[C@H]2C[C@@H](C(=O)N3CCNCC3)N(Cc3ccc4c(c3)OCO4)C2)c1,2.2
14,CC(C)Oc1ccc2c(=O)c(-c3ccccc3)coc2c1,95.2
15,Cc1ccc(-c2ncn(-c3ccc(Nc4nccc(-c5cccc(N6CCOCC6)c5)n4)cc3)n2)cn1,0.35
16,CS(=O)(=O)c1ccc([C@@H](CC2CCCC2)C(=O)Nc2nccs2)cc1,-9.75
17,CC(C)c1onc(-c2c(Cl)cccc2Cl)c1COc1ccc(/C=C/c2cccc(C(=O)O)c2)c(Cl)c1,3.22
18,COc1ccccc1OCC(O)CO (configuration not stated),-8.39
19,O=C1c2ccccc2C(=O)C1c1ccc(Br)cc1,95.5
20,COc1cc(C[C@H](C)[C@H](C)Cc2ccc3c(c2)OCO3)ccc1O,0.28
21,O=C(O)c1cc(=O)c2ccccc2o1,-1.55
22,CC(=O)NC(C(=O)O)C(C)(C)SN=O (configuration not stated),2.51
23,CNc1ncc2cc(-c3cc(NC(=O)NCCC(C)(C)C)c(F)cc3C)c(C)nc2n1,12.4
24,NC(=O)c1cccc(-c2cc(Nc3ccc(OC(F)(F)F)cc3)ncn2)c1,-8.36
25,C#CCN1C(C)=C(C(=O)OC)C(c2cccc([N+](=O)[O-])c2)C(C(=O)OCC)=C1C (configuration not stated),-1.94
26,Clc1ccc(N/N=C(\c2ccccc2)c2ccccn2)nc1,25.9

row,Compound,inhibition [%]
1,COc1cc(/C=C2\CCC/C(=C\c3ccc(O)c(OC)c3)C2=O)ccc1O,35.9
2,O=C(O)CNC(=O)c1ccccc1,17.6
3,CCCCc1nc2ccn(CC(=O)N(C)C)c(=O)c2n1Cc1ccc(-c2ccccc2-c2nnn[nH]2)cc1,0.96
4,Cc1cc(-c2ccc(CC(=O)Nc3ccc(-c4cccnc4)cc3)cc2)ccn1,37.6
5,O=C(O)C[C@H]1CC[C@H](c2ccc(-c3ccc(Nc4ccc(C(F)(F)F)nc4)cn3)cc2)CC1,17.5
6,O=C(Cn1ccnc1[N+](=O)[O-])NCc1ccccc1,32.3
7,CCOC(=O)c1c(O)nc2cccc3c2c1-c1ccccc1C3=O,41.8
8,COc1c2occc2c(OC)c2c(=O)cc(C)oc12,-5.99
9,Nc1nc(O)c2c(n1)NCC(CNc1ccc(C(=O)N[C@@H](CCC(=O)O)C(=O)O)cc1)N2 (some centres not stated),-7.59
10,C[C@@](Cc1ccc(O)c(O)c1)(NN)C(=O)O,-8.77
11,COc1ccc2[nH]c3c(-c4cccc5ccccc45)nccc3c2c1,9.67
12,Cc1ccc(C(=O)c2cc(O)c(O)c([N+](=O)[O-])c2)cc1,-8.08
13,CCNC(=O)N1CCN(CCCC(c2ccc(F)cc2)c2ccc(F)cc2)CC1,-5.99
14,NC(CC(F)C(=O)O)C(=O)O (racemic),38.9
15,Cc1nnc(C(C)C)n1[C@H]1C[C@H]2CC[C@@H](C1)N2CC[C@H](NC(=O)C1CCC(F)(F)CC1)c1ccccc1,25
16,CCCOC(=O)c1ccc(O)cc1,73
17,N=C(N)NCCC(=O)O,1.27
18,Nc1ccn([C@@H]2C(F)=C(CO)[C@@H](O)[C@H]2O)c(=O)n1,8.8
19,CN(C)CCOC(=O)COc1ccc(Cl)cc1,1.19
20,O=C1Cc2c([nH]c3ccc(Br)cc23)-c2ncccc2N1,84.9
21,CC(C)N1CCN(c2ccc(C(=O)c3c(-c4ccc(O)cc4)sc4cc(O)ccc34)cc2)CC1,15
22,Nc1nccc2c1ncn2[C@@H]1C=C(CO)[C@@H](O)[C@H]1O,-4.17
23,COc1cc2c(cc1NS(=O)(=O)c1ccc(Br)cc1C)n(C)c(=O)n2C,19.4
24,O=c1c(O)c(-c2ccc(O)c(O)c2)oc2cc(O)ccc12,97.4
25,Nc1ccc(-c2nc3ccc(-c4nc5ccc(N)cc5[nH]4)cc3[nH]2)cc1,61.9
26,CNC(=O)c1ccc2c(c1)NC(=O)/C2=C(\Nc1cccc(CN(C)C)c1)c1ccccc1,23.6
